{"source": "PubChem BioAssay AID504690", "about": "(Sanford-Burnham Center for Chemical Genomics, 2011)", "note": "Hit rate of the full screen: of about 350,000 compounds, about 2,700 (0.77%) were called active.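 How the source made its calls: active means inhibition reaching at least a set limit at 20 µM in the primary screen (cut at about 59% in these data); inactive means the rest.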 The full list was thinned out, with actives kept by preference.", "data": [{"test_system": "glucose-6-phosphate dehydrogenase-6-phosphogluconolactonase (Plasmodium falciparum 3D7)", "assay": "PfG6PD enzyme inhibitors, primary screen, biochemical, fluorescence intensity, uHTS (AID 504690);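 further: 0% = DMSO wells with substrate and 100% = DMSO wells lacking glucose-6-phosphate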", "details": "PfGluPho enzyme, NADPH resazurin-diaphorase fluorescence; at 20 µM; stronger effect = higher value", "values": [{"smiles": "CCOC(=O)C1=C(c2ccc(OC)cc2)C(=O)c2ccccc2C1=O", "inhibition": "101% (active)"}, {"smiles": "O=C(Nc1ccc(N2CCOCC2)c(Cl)c1)c1ccc(S(=O)(=O)N2CCOCC2)cc1", "inhibition": "0.32% (inactive)"}, {"smiles": "O=C(CSc1nc(Nc2ccccc2)nc(N2CCOCC2)n1)Nc1cc(Cl)ccc1O", "inhibition": "21.3% (inactive)"}, {"smiles": "CN(C)S(=O)(=O)c1ccc(Cl)c(NC(=O)COC(=O)CC(NC(N)=O)c2ccc(Cl)cc2)c1", "note": "(stereo unspecified)", "inhibition": "-3.62% (inactive)"}, {"smiles": "O=C(Nc1nnc(S(=O)(=O)N2CCCCCC2)s1)c1cccc(Br)c1", "inhibition": "88.1% (active)"}, {"smiles": "Cc1oc(C)c(C(=O)NCCCC(=O)O)c1C(=O)NCCCC(=O)O", "inhibition": "2.34% (inactive)"}, {"smiles": "C=CCc1ccccc1OCC(=O)N/N=C/c1ccccc1OCC", "inhibition": "105% (active)"}, {"smiles": "CC1CCCN(C(=O)Cn2c(=O)oc3cc(S(=O)(=O)N4CCCCC4C)ccc32)C1", "note": "(stereo unspecified)", "inhibition": "-4.91% (inactive)"}, {"smiles": "COCCOC(=O)c1sc(=S)n(CCOC)c1N", "inhibition": "25.1% (inactive)"}, {"smiles": "COc1cc2ccccc2cc1C(=O)Nc1ccccc1C", "inhibition": "-15.2% (inactive)"}, {"smiles": "CN1CCc2nc(SC(C(=O)O)c3ccccc3)c(C#N)c(-c3cccs3)c2C1", "note": "(stereo unspecified)", "inhibition": "33.9% (inactive)"}, {"smiles": "CCc1ccc(-n2c(=S)sc3c(=O)n(-c4ccccc4OC)c(=S)[nH]c32)cc1", "inhibition": "55.6% (inactive)"}, {"smiles": "CC1CCCCC1NC(=O)CSc1nnc(N)s1", "note": "(stereo unspecified)", "inhibition": "-8.21% (inactive)"}, {"smiles": "CCOC(=O)Cn1nnnc1C", "inhibition": "-8.58% (inactive)"}, {"smiles": "CCOC(OCC)c1ccc(/C=C\\c2nccc(N)n2)cc1", "inhibition": "5.93% (inactive)"}, {"smiles": "CCc1ccc(NC(=O)C(=O)NNC(=O)c2cccs2)cc1", "inhibition": "-15.6% (inactive)"}, {"smiles": "CC1CCC(CN2CCN=C2N(C)C)CC1", "note": "(stereo unspecified)", "inhibition": "-9.19% (inactive)"}, {"smiles": "O=C(CCn1nnc2ccccc21)OCC(=O)c1ccc([N+](=O)[O-])cc1", "inhibition": "59.2% (active)"}, {"smiles": "Cc1cccc(OCC(=O)NCC(=O)N/N=C/c2ccc(N(C)C)cc2)c1", "inhibition": "17.1% (inactive)"}, {"smiles": "NC(=O)C1=C[C@@H](c2ccc3c(c2)OCO3)C[C@@H](OCCCCO)O1", "inhibition": "17.6% (inactive)"}, {"smiles": "CC1(c2ccc3ccccc3c2)NC(=O)NC1=O", "note": "(stereo unspecified)", "inhibition": "18.9% (inactive)"}, {"smiles": "C/C(=C\\c1ccco1)CN1CCC(N2CCC(C(=O)N3CCOCC3)CC2)CC1", "inhibition": "-6.22% (inactive)"}, {"smiles": "O=C1C(Cl)=C(Oc2ccccc2)C(=O)c2ccccc21", "inhibition": "128% (active)"}, {"smiles": "COc1cc(C(F)(F)F)c(C(=O)N(C)c2ccc(Cl)cc2)cn1", "inhibition": "5.85% (inactive)"}, {"smiles": "O=C(Nc1nnc(S(=O)(=O)N2CCOCC2)s1)c1cccc(Br)c1", "inhibition": "103% (active)"}, {"smiles": "O=C(NC12CC3CC(CC(C3)C1)C2)N1CCCC(CO)C1", "note": "(stereo unspecified)", "inhibition": "-9.02% (inactive)"}, {"smiles": "Cc1cccc(NC(=O)c2cccc(S(=O)(=O)N3CCCC3)c2)n1", "inhibition": "-1.18% (inactive)"}, {"smiles": "Cc1c(NC(=O)CSc2cccc3cccnc23)c(=O)n(-c2ccccc2)n1C", "inhibition": "6.71% (inactive)"}, {"smiles": "NC(=O)c1c(Nc2nc3c(F)cccc3s2)sc2c1CCCC2", "inhibition": "63.4% (active)"}, {"smiles": "COc1cc(C(=O)CCc2ccc3c(c2)OCO3)cc(OC)c1OC", "inhibition": "31.9% (inactive)"}, {"smiles": "CCCCC1=CC2=CC(=O)C(C)(OC(=O)CC)C(=O)C2=CN1CCCOC(C)C", "note": "(stereo unspecified)", "inhibition": "34.2% (inactive)"}, {"smiles": "COc1ccc(Cl)cc1NC(=O)COc1ccc2c(c1)OCO2", "inhibition": "-7.15% (inactive)"}, {"smiles": "CCCCSc1nc2c(c(=O)n1CC)SC(C)C2", "note": "(stereo unspecified)", "inhibition": "-22.8% (inactive)"}, {"smiles": "Oc1[nH]c2ccccc2c1N=Nc1c(F)c(F)c(F)c(F)c1F", "inhibition": "0.03% (inactive)"}, {"smiles": "CC(C)(C)c1cc2cccnc2n1Cc1ccccc1", "inhibition": "2.96% (inactive)"}, {"smiles": "C=C(C)CNC(=S)N/N=C/c1ccccc1OCC(=O)O", "inhibition": "3.17% (inactive)"}, {"smiles": "COc1c(O)cccc1-c1nnn(CCC(=O)OCC(=O)c2ccccc2)n1", "inhibition": "6.47% (inactive)"}, {"smiles": "CCOc1ccccc1Nc1ccc(C(=O)O)cc1[N+](=O)[O-]", "inhibition": "-28.7% (inactive)"}, {"smiles": "CCN(CC)S(=O)(=O)c1cccc(-c2n[nH]c(=S)n2/N=C/c2ccc(C(=O)OC)cc2)c1", "inhibition": "13.1% (inactive)"}, {"smiles": "Cc1ccc(OS(=O)(=O)c2ccc(-c3csc(C)n3)s2)c(C)c1", "inhibition": "17.7% (inactive)"}, {"smiles": "CC1=CC(C)(C)Nc2ccc(OC(=O)C(Cc3ccccc3)N3C(=O)C4CCCCC4C3=O)cc21", "note": "(stereo unspecified)", "inhibition": "38.3% (inactive)"}, {"smiles": "CCCCNS(=O)(=O)c1ccc(S(=O)(=O)n2cnc3ccccc32)cc1", "inhibition": "-0.9% (inactive)"}, {"smiles": "O=C(Nc1cccc(Cl)c1)Nc1ccccc1NS(=O)(=O)c1cccs1", "inhibition": "-1.49% (inactive)"}, {"smiles": "CSc1n[nH]c(=S)n1N", "inhibition": "65.2% (active)"}, {"smiles": "Cc1ccc(N(C(=O)CC2NC(=O)NC2=O)C2(C(=O)NC3CCCC3)CCCCC2)cc1", "note": "(stereo unspecified)", "inhibition": "2.93% (inactive)"}, {"smiles": "Cc1ccc(SC(C)C(=O)NCc2ccc(F)cc2)cc1", "note": "(stereo unspecified)", "inhibition": "0.13% (inactive)"}, {"smiles": "COC(C[C@@H](O)C[C@@H](O)[C@H](C)OCc1ccccc1)OC", "inhibition": "10.8% (inactive)"}, {"smiles": "CNC(=O)c1sc(Nc2ccc(OCc3ccccc3)cc2)nc1C", "inhibition": "19.4% (inactive)"}, {"smiles": "Cc1ccc(-n2ncc(C(=O)NC3CC3)c2C2CCN(C(=O)OC(C)(C)C)CC2)c(C)c1", "inhibition": "-21.1% (inactive)"}, {"smiles": "COc1ccc(Nc2ccc3ccccc3c2)cc1", "inhibition": "53.2% (inactive)"}, {"smiles": "COC(=O)CCCC1=CC2=CC(=O)C(C)(OC(=O)c3cccs3)C(=O)C2=CN1c1cccc(C#N)c1", "note": "(stereo unspecified)", "inhibition": "31.5% (inactive)"}, {"smiles": "Cc1ccc(S(=O)(=O)N2C[C@@H](C)[C@]3(C2)[C@H](O)[C@H](OC(=O)NCc2ccccc2)C[C@H]2C(=O)N(c4ccccc4)C(=O)[C@H]23)cc1", "inhibition": "24.5% (inactive)"}, {"smiles": "CCc1cccc(C)c1NC(=O)COC(=O)CNC(=O)c1cccs1", "inhibition": "4.68% (inactive)"}, {"smiles": "O=C1CSC(=S)N1/N=C/c1ccc(O)c([N+](=O)[O-])c1", "inhibition": "18.4% (inactive)"}, {"smiles": "CC(C)Oc1ccc(C(=O)NC(C)(C)CO)cc1", "inhibition": "-5.29% (inactive)"}, {"smiles": "Cc1ccc(Cl)cc1NC(=O)CN1CCN(S(=O)(=O)N2CCOCC2)CC1", "inhibition": "-17% (inactive)"}, {"smiles": "CCN(c1ccc2c(c1)OCO2)S(=O)(=O)c1cc(Br)cc2c1N(C(=O)C1CC1)CC2", "inhibition": "32.5% (inactive)"}, {"smiles": "CCn1nnc2cc(C(=O)Nc3ccc(C(=O)OC(C)C)cc3)ccc21", "inhibition": "22.8% (inactive)"}, {"smiles": "COc1cccc(-n2c(=S)sc3c(=O)n(-c4ccccc4OC)c(SCC4OCCO4)nc32)c1", "inhibition": "22.9% (inactive)"}, {"smiles": "CC1(C)C=C2[C@H]3CC[C@@H]4[C@@]5(C)CCC(=O)C(C)(C)[C@@H]5CC[C@@]4(C)[C@]3(C)CC[C@@]2(C(=O)O)CC1", "inhibition": "-28.4% (inactive)"}, {"smiles": "OC(CN=c1sc2ccccc2n1CC(O)COc1ccccc1)COc1ccccc1", "note": "(stereo unspecified)", "inhibition": "22.7% (inactive)"}, {"smiles": "O=C(Nc1cccc(Cl)c1)c1cc(S(=O)(=O)N2CCCCC2)c[nH]1", "inhibition": "-8.02% (inactive)"}, {"smiles": "CC(C)C(c1nnnn1C1CCCC1)N1CCN(c2ccccc2F)CC1", "note": "(stereo unspecified)", "inhibition": "1.8% (inactive)"}, {"smiles": "c1ccc2cc3c(NCCN4CCOCC4)ccnc3cc2c1", "inhibition": "6.78% (inactive)"}, {"smiles": "CCOC(=O)CSc1nnc(NC(=O)c2cccc(S(=O)(=O)N3CCCCC3)c2)s1", "inhibition": "-28.5% (inactive)"}, {"smiles": "CC1CCCCC1NC(=O)CCS(=O)(=O)c1ccc2c(c1)NC(=O)CO2", "note": "(stereo unspecified)", "inhibition": "4.88% (inactive)"}, {"smiles": "OCCN1CCN(C(=S)c2ccc(-c3ccccc3)cc2)CC1", "inhibition": "66.4% (active)"}, {"smiles": "O=C(c1ccc(NS(=O)(=O)c2ccc3[nH]c(=O)[nH]c3c2)cc1)N1CCCCC1", "inhibition": "-7.11% (inactive)"}, {"smiles": "COc1ccc(Cl)cc1-n1c(=S)sc2c(=O)n(-c3ccc(F)cc3)c(SCC(=O)O)nc21", "inhibition": "86.6% (active)"}, {"smiles": "CC1CN(C(=S)Nc2ccc(S(N)(=O)=O)cc2)CC(C)O1", "note": "(stereo unspecified)", "inhibition": "13.9% (inactive)"}, {"smiles": "Cc1ccc(S(=O)(=O)N2C[C@H]3C(=O)C[C@@H](c4cccc5ccccc45)N(S(=O)(=O)c4ccc(C)cc4)[C@H]3C[C@H]2c2ccc(Cl)cc2)cc1", "inhibition": "7.92% (inactive)"}, {"smiles": "C#CCOCCOCCOCCNc1nc(N2CCN(C(=O)Cn3cc(CCO)nn3)CC2)nc(N2CCN(C(=O)[C@H](CCCCN)n3cc(CCCC)nn3)CC2)n1", "inhibition": "6.73% (inactive)"}, {"smiles": "COc1ccc(Cl)cc1NC(=O)CN(C)C(=O)CCCc1c[nH]c2ccccc12", "inhibition": "78.4% (active)"}, {"smiles": "O=C(COC(=O)c1cccc(Cl)c1)NC1CCCCCCC1", "inhibition": "17.2% (inactive)"}, {"smiles": "COc1cccc(C(=O)Nc2nnc(S(=O)(=O)N3CCCCC3)s2)c1", "inhibition": "112% (active)"}, {"smiles": "O=C(NCCc1ccccc1)C(=O)NCC1OCCN1S(=O)(=O)c1cccs1", "note": "(stereo unspecified)", "inhibition": "-3.06% (inactive)"}, {"smiles": "Fc1ccc(/C=N/n2c(COc3ccccc3)n[nH]c2=S)cc1", "inhibition": "27.2% (inactive)"}, {"smiles": "Cc1cc(Nc2ccc(Br)cc2)nc2ccccc12", "inhibition": "86.8% (active)"}, {"smiles": "Cc1cc(=O)n2[nH]c(-c3sccc3-n3c(C)ccc3C)cc2n1", "inhibition": "10.7% (inactive)"}, {"smiles": "CC(C)(C)c1nnc(NC(=O)C2c3ccccc3Oc3ccccc32)s1", "inhibition": "77.4% (active)"}, {"smiles": "CC(C)(C)NC(=O)COc1ccc(CNc2ccc3[nH]c(=O)[nH]c3c2)cc1", "inhibition": "94.7% (active)"}, {"smiles": "CCc1cccc(C)c1N1C(=O)CN(Cc2ccccc2)C1=S", "inhibition": "8.09% (inactive)"}, {"smiles": "CN(C)N(C)C(=O)C(O)(c1ccccc1)c1ccccc1", "inhibition": "-19.5% (inactive)"}, {"smiles": "COc1ccc(Nc2cc(Sc3ccc(OC)cc3)ncn2)cc1", "inhibition": "77.5% (active)"}, {"smiles": "Cc1cc(C)n(Cc2cnc(N3CCOCC3)s2)n1", "inhibition": "2.1% (inactive)"}, {"smiles": "O=[N+]([O-])c1ccc(C=Nc2ccc(Cl)cc2Cl)s1", "inhibition": "76.4% (active)"}, {"smiles": "O=C(CCS(=O)(=O)c1cccc2nonc12)NCCc1ccccc1Cl", "inhibition": "0.62% (inactive)"}, {"smiles": "CCc1cccc(C)c1NS(=O)(=O)c1cc(Br)cnc1N", "inhibition": "-9.37% (inactive)"}, {"smiles": "CC[C@]12c3[nH]c4cc(CCC(=O)N(C)C)ccc4c3CCN1C(=O)[C@@H](CC(=O)NCC13CC4CC(CC(C4)C1)C3)C[C@@H]2C(=O)N1CCN(C(=O)C2CC2)CC1", "inhibition": "0.29% (inactive)"}, {"smiles": "Cc1ccc(/C=C/C(=O)Nc2ccc([N+](=O)[O-])c(NC(=O)/C=C/c3ccc(C)o3)c2)o1", "inhibition": "82.9% (active)"}, {"smiles": "CCc1cc(C(=O)c2ccc(OC)cc2)c(NC(=O)CN2CCN(C)CC2)s1", "inhibition": "-3.28% (inactive)"}]}]}
